NS1 inh: qHTS Assay for Inhibitors of Influenza NS1 Protein Function; Potency, µM (highest dose often 46.1 µM), for the others: at the top dose activity, positive = more growth; 0.4% of 270,000 active; further: potency means the concentration at half of the fitted maximal effect; actives are rising curves; nearly all actives have a fitted effect of over 50% in size
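A cell-based growth assay was used: compounds that relieve NS1-induced slow growth of budding yeast raise OD600. Assay medium was yeast nitrogen base with ammonium sulphate and -URA supplement, pH 6.0, with 2% galactose.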
Shiga inhibitor: A qHTS for Small Molecule Inhibitors of Shiga Toxin; AID 2315, 2010; 9.2% of 290,000 active; Vero cells, Shiga toxin protein synthesis inhibition reporter; inhibition, % at 38.7 µM; in the data active means inhibition mostly above about 28%, no sharp cut-off; inactive means mostly below about 43%; further: 0% is about no effect
Cycloheximide cs: Cycloheximide Counterscreen for Small Molecule Inhibitors of Shiga Toxin. AID 2314, 2010. 12% of 300,000 active. cell reporter, cycloheximide protein synthesis inhibition counterscreen. max response, %; in the data active means max response mostly above about 13%, no sharp cut-off; inactive means mostly below about 14%; further: read at 38.3 µM for the half of the compounds with a filed dose; 0% is about no effect
SARS PLpro yeast: qHTS of Yeast-based Assay for SARS-CoV PLP; 0.19% of 330,000 active; Potency, µM (titrated, usually from 32.9 µM), for inactives: at the top dose activity, positive = growth rescue, actives largely listed as activators; S. cerevisiae expressing SARS-CoV PLpro, growth rescue; AID 485353, 2010; further: potency means the concentration at half of the fitted maximal effect; 0% is about no effect; nearly all actives have a fitted effect of over 55% in size
Active calls of the source: *; ? = inconclusive; . = not tested or not shown; + = active, no number; [ ] = another dose, or the depositor's remark. This is a sample that favours compounds with a hit; in the whole collection about 12% have one here. Unless noted, the call rests on the fitted dose curve.

SMILES | NS1 inh | Shiga inhibitor | Cycloheximide cs | SARS PLpro yeast
CCOC(=O)c1sc(=NC(=O)COc2ccc(Cl)cc2)n(C)c1C | . | 11 | -1 | 1%
COc1ccccc1N1CCN(C(=S)Nc2cccc(C)c2)CC1 | 0% | 52 | 33* | 1%
Cc1c(NC(=O)C(C)N(c2ccccc2)S(C)(=O)=O)c(=O)n(-c2ccccc2)n1C (stereo unspecified) | -1% | 21 | -2 | 1%
O=C(COCC(=O)N/N=C/c1ccccc1F)N/N=C/c1ccccc1F | 6% | 22 | 11 | 8%
COc1ccc2[nH]c(=O)c3c(c2c1)OC(C)(C)C=C3 | 2% | -10 | 5 | -2%
COC(=O)c1ccc(COc2ccc(Cl)cc2)o1 | -7% | 75* | 20* | 0%
COc1ccc(N2C(=O)/C(=C\c3ccco3)N=C2SCC(=O)NC(C)C)cc1Cl | 23% | 7 | 2 | -23%
CCN1CCN(C(=O)c2cc(COc3c(C)cccc3C)on2)CC1 | -5% | 5 | 19* | -4%
CCCCn1c(=N)n(CC(=O)c2ccc(OC)cc2)c2ccccc21 | -1% | -9 | -2 | 0%
Cn1c(SCC(=O)c2ccc(O)c(O)c2)nnc1-c1ccccc1 | 2% | 29 | 11 | 7%
Cc1c(C(=O)N2CCN(C(=O)c3ccccc3)CC2)oc2ccc(F)cc12 | . | . | . | 2%[6.58 µM]
Cn1ccnc1SCC(=O)c1cc2ccccc2o1 | 2% | 117* | 45* | 12%
CCN(Cc1nc2ccccc2c(=O)[nH]1)C(=O)c1cccc(S(=O)(=O)N2CCc3ccccc32)c1 | . | . | . | 2%
Cc1ccc(C(=O)NCCCN2CCOCC2)c(C)c1 | 5% | 42 | 20* | -2%
Cc1nc(-c2ccccc2)cs1 | -1% | -16 | 2 | -6%
CC(C)Oc1ncnc2c1[nH]c1ccccc12 | -33% | 39* | 30* | -4%
CC1CN(C(=O)CSc2nnc(-c3ccc(Cl)cc3)n2C)CC(C)O1 (stereo unspecified) | 3% | 55 | 20* | 2%
O=C(CCN1C(=O)C2CC=CCC2C1=O)Nc1ccc(S(=O)(=O)N2CCCCC2)cc1 (stereo unspecified) | . | . | . | 4%
O=C(Nc1ccc(Cl)cc1)N1CC=CCC1 | -35% | 109* | 84* | -9%
COCCn1c(C)cc(C(=O)CSc2nc3ccccc3s2)c1C | 41% | 20 | 80* | 9%
CC(/C=C/c1ccccc1)=N/NC(=O)c1nc2nc(C)cc(C)n2n1 | . | 29 | 1 | -4%
CCCC[n+]1ccc(-c2nc3ccc([N+](=O)[O-])cc3[nH]2)cc1 | 25% | 6 | 7 | 27%
Cc1ccc(COc2coc(CO)cc2=O)cc1 | -1% | 37 | 38* | -1%
O=C(CCCc1ccccc1)NCCS(=O)(=O)N1CCN(c2ccc(F)cc2)CC1 | . | . | . | 3%
O=C1c2oc3ccccc3c(=O)c2C(c2ccc(Br)cc2)N1c1ncccn1 (stereo unspecified) | 13% | . | . | .
SMILES | NS1 inh | Shiga inhibitor | Cycloheximide cs | SARS PLpro yeast
CC(C(=O)Nc1ccc2c(c1)OCO2)N1CCC(N2CCCCC2)CC1 (stereo unspecified) | . | . | . | -2%
Cc1ccc2nc(-c3ccc(Br)o3)oc(=O)c2c1 | -58% | -3 | -2 | 2%
Cc1ccc(-c2c(C(=O)NCCc3ccccc3)oc(=O)c3ccccc23)cc1 | . | -6 | 2 | .
CC(/C=N/NC(=O)Cc1cccs1)=C\c1ccco1 | -7% | 37 | 41* | -4%
Cc1ccc(-c2nc(-c3nccc4ccccc34)oc2-c2ccccc2)cc1 | -5% | 98* | 22* | -1%
NNc1nc(-c2ccccc2)cs1 | 11% | 93 | 34* | 10%
CCc1ccc2oc(C(=O)Nc3nonc3CC)c(C)c2c1 | 0% | 53* | 59* | 8%
c1ccc(CSc2nnnn2-c2ccc3c(c2)OCCO3)nc1 | -11% | 43 | 21* | -4%
CC1CCCCN1C(=O)CSc1nnc(-c2c[nH]c3ccccc23)o1 (stereo unspecified) | -3% | 75 | 28* | 1%
COc1ccc2oc(C(=O)OC(C)C(=O)NC3(C#N)CCCCC3)c(C)c2c1 (stereo unspecified) | . | . | . | 1%
COc1ccc(C(=O)NCCNc2nc3ccc(C)cc3cc2C#N)cc1OC | 10% | -5 | -2 | -1%
CCC(=O)N(C)/C=C1\Sc2ccccc2C1=O | -93% | 148* | 30* | -18%
Cc1c(C(=O)NCC2CCCO2)oc2ccccc12 (stereo unspecified) | . | . | . | -2%
COCCCN(C(=O)c1ccco1)c1nc(-c2ccc(OC)cc2)cs1 | -33% | 23 | 13* | -6%
Cc1cccc(/C(N)=N/OC(=O)c2ccc(Br)o2)c1 | -19% | 90* | 91* | -61%
CC(=O)N(C)c1ccc(NC(=O)c2ccc([N+](=O)[O-])cc2Cl)cc1 | -12% | 66* | 17 | -1%
COc1ccccc1NC(=O)N(C1CCCC1)C1CCN(C(C)=O)CC1 | -3% | -8 | -1 | -4%
Cc1cc(C)n2nc(SCc3nc4ccccc4[nH]3)nc2n1 | ? | + | 14 | 19%
Cc1ccc(NC(=O)C2c3ccccc3Oc3ccccc32)nc1 | 2% | -15 | -4 | -1%
CC(C)CCNC(=O)c1cc2c(=O)n3ccccc3nc2s1 | -3% | 41* | 20* | 0%
CC(=O)Oc1ccc(C(=O)Nc2ccc3c(c2)OCCO3)cc1 | -10% | . | 26* | -11%
CCCCn1nnc(NC(=O)c2cc3ccccc3o2)n1 | -20% | 42* | 44* | -1%
COc1ccc(/C=N/Nc2nccnc2Cl)c(OC)c1 | -2% | 78* | 29* | 0%
O=c1c2cc3c(=O)n(-c4ccccc4O)c(=O)c3cc2c(=O)n1-c1ccccc1O | -3% | 106* | 27* | -13%
O=C(Cc1c(F)cccc1Cl)NCCc1c[nH]c2ccccc12 | -2% | 2 | -2 | -1%
SMILES | NS1 inh | Shiga inhibitor | Cycloheximide cs | SARS PLpro yeast
C=CCSc1cc(C)nc2c(-c3ccccc3)cnn12 | -9% | 80* | 63* | -2%
Cc1cc(CNC(=O)Cc2c(F)cccc2Cl)nn1C | 2% | 34* | 18* | 2%
Cc1cc(C)nc(N/N=C/c2cccc(Cl)c2)n1 | -8% | 49 | 18* | 15%
CCn1c(N2CCN(C(=O)c3ccco3)CC2)nc2ccccc21 | -6% | 1 | 2 | 1%
CNC(C)C#Cc1c(-c2cc(OC)c(OC)c(OC)c2)noc1C (stereo unspecified) | 23% | 7 | 1 | 13%
CCc1c(O)nc(SCC(=O)Nc2nc3ccccc3s2)n(-c2ccccc2)c1=O | ? | 51 | 17 | -1%
Cc1ccccc1OCC(=O)Nc1cnn(CCCC(=O)O)c1 | 8% | -4 | -2 | 0%
CCOC(=O)CNC(=O)c1sc(NC(=O)c2ccccc2F)nc1C | -59% | 55* | 35* | -14%
Cc1ccc(NCC(=O)c2ccccc2)cc1Cl | -16% | 102* | 24* | -16%
O=C(NCCc1c[nH]c2ccccc12)C(=O)Nc1ccccc1 | -2% | 83 | 29* | -2%
CC(C)(C)c1cc(C(=O)Nc2cccc3ccccc23)ccn1 | -26% | -1 | 13 | -18%
Cc1cc(/C=C2/C(=N)N3C(c4ccccc4)=CSC3=NC2=O)c(C)n1-c1ccccc1 | 14% | -6 | 20* | 6%
COc1cccc(CNC(=O)C2CCC(=O)N(CCc3cccc(F)c3)C2)c1 (stereo unspecified) | -6% | 13 | 2 | ?
